Hits are enriched below; roughly 3.5% of the tested compounds scored in any of these assays.
MITF inh – blocks human microphthalmia-associated transcription factor. AlphaScreen MITF homodimerization, bead proximity signal. AID 1259374. hit rate 0.91% among 650,000. inhibition, % at 2.6 µM. O75030; in the data active means inhibition above about 50%;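 further: 0% = vehicle wells with protein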
FBW7 activator – human FBW7 E3 ligase activation, primary screen. Q969H0. AlphaScreen FBW7–phospho-cyclin E peptide binding, activator screen. normalized activity (activation), % at 26.1 µM. hit rate 0.13% among 650,000; in the data active means normalized activity above about 1.9%;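 further: purified mutant Fbw7 with reduced substrate affinity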
TEAD-YAP block – TEAD-YAP interaction inhibition; hit rate 1.4% among 640,000; HEK-TIYL cells, TEAD-Gal4/YAP UAS-luciferase luminescence; AID 1259422; inhibition, % at 9.12 µM; in the data active means inhibition above about 32%;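 further: 0% = median of test compound wells and 100% = reference inhibitor wells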
GPR151 activ – human GPR151 activation; Q8TDV0; PathHunter beta-arrestin GPR151 cells, luminescence; activation, % at 11.2 µM; hit rate 1% among 650,000; in the data active means activation above about 4.9%;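 further: 0% = median of compound wells and 100% = cells with positive control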
Target sequence (Q8TDV0 whole entry, looked up): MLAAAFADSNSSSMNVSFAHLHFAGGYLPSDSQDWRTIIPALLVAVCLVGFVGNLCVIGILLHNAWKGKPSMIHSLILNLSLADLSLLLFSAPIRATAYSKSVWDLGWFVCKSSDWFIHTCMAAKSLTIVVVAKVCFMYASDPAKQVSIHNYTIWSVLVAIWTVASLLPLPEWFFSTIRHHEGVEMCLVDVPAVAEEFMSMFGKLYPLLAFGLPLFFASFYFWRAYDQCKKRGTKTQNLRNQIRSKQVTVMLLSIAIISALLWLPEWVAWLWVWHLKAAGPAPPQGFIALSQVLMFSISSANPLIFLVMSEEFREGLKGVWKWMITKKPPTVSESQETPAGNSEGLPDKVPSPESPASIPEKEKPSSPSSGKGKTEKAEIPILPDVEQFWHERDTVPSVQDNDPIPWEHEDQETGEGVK
* = called active by the depositor.

SMILES | MITF inh | FBW7 activator | TEAD-YAP block | GPR151 activ
CC(=O)Nc1ccc(Nc2cc(C)nc(N3CCC(N4CCOCC4)CC3)n2)cc1 | 15 | 0 | -7 | 1
Cc1cccc(C)c1NC(=O)CSC1=C(C#N)C(c2ccco2)C2=C(CCCC2=O)N1 (centres undefined) | 14 | 0 | 9 | -1
CCOC(=O)c1sc2nc(SCC(=O)c3ccccc3)n(Cc3ccc(Cl)cc3)c(=O)c2c1C | 0 | 0 | -9 | -1
Cc1ccc(C2C(C#N)=C(N)N(N(C)C)C3=C2C(=O)CCC3)cc1 (centres undefined) | 1 | 0 | -1 | 0
CCCN(CCC)C1=CC(=O)C(C)=CC1=O | 65* | 0 | 2 | -2
N#Cc1cnc(SCc2cc(=O)n3ccccc3n2)nc1N | 3 | 16* | -9 | 0
O=S(=O)(c1ccc(F)cc1)N1CCN(C2CCCCCC2)CC1 | 32 | 0 | -9 | -1
Cc1n[nH]c(=O)nc1N/N=C/c1ccc(O)cc1 | 9 | 0 | 4 | -8
Cc1ccc(C(=O)N/N=C\c2cccc(OC(=O)c3ccco3)c2)cn1 | -9 | 2.2* | 1 | 2
O=C1c2ccccc2-c2onc3c(N4CCCCC4)cc(N4CCOCC4)c1c23 | 62* | -1 | 8 | 0
CCCCOc1ccccc1C1CC(=O)Nc2cc(C)c(C)cc21 (centres undefined) | 12 | 0 | 4 | 1
CCOC(=O)c1c(NC(=O)CSc2ccccc2)sc(CC)c1-c1ccccc1 | 70* | 0 | -5 | 2
Oc1ccc(Nc2nccn3c(-c4ccsc4)cnc23)cc1 | -6 | 0 | 37* | -1
COCCN=c1scc(-c2ccccc2)n1/N=C1\CCc2ccccc21 | 13 | 0 | 72* | 2
COc1ccc(CC(=O)Nc2cc(-c3cn[nH]c3)ccn2)cc1 | -7 | 0 | 92* | 1
COc1cccc(NC(=S)NC(=O)/C=C/c2ccco2)c1 | 13 | 0 | -1 | 1
Nc1nc(-c2ccc(O)c(O)c2)cs1 | 79* | 0 | 3 | 0
COCCN(C(=O)c1csnn1)C(C(=O)NC(C)(C)C)c1ccc(Cl)cc1 (centres undefined) | 4 | 0 | 1 | -1
COC(=O)/C=C\c1nn(-c2ccccc2)nc1C#N | 5 | 0 | 60* | 0
COC(=O)C1=C(OC)C(=O)OC12C=CC(=O)C=C2 | 18 | 0 | 80* | -1
COc1cc(OC)c(OC)cc1CN1CCN(Cc2ccccc2Br)CC1 | 40 | -1 | 3 | -1
Cc1ccc([N+](=O)[O-])cc1S(=O)(=O)Nc1cc(SCC(=O)O)c(O)c2ccccc12 | 65* | -1 | -3 | 0
COc1ccc(CN2CCN(CCCc3ccccc3)C(CCO)C2)cc1OC (centres undefined) | 7 | 0 | 2 | 0
CN1CCN(CC(O)COc2ccc(Br)cc2)CC1 (centres undefined) | -6 | 0 | -1 | 0
COc1ccc(OCC(=O)Nc2cc(-c3nc4cc(C(C)C)ccc4o3)ccc2Cl)cc1 | -7 | 0 | 70* | 0
SMILES | MITF inh | FBW7 activator | TEAD-YAP block | GPR151 activ
CN(C)C(=O)Cn1nc2n(C)c3ccccc3n2c1=O | 5 | 1 | 1 | -1
CC(C)C(NC(=O)/C(=C/c1ccccc1)NC(=O)c1ccco1)C(=O)O (centres undefined) | 26 | 0 | -2 | -1
COC(=O)C[C@](O)(CCCC(C)(C)O)C(=O)O[C@@H]1C(OC)=C[C@]23CCCN2CCc2cc4c(cc2[C@H]13)OCO4 | 3 | 1 | 99* | -1
Cc1ccc(C2=NN(CC(=O)NCc3ccccc3)C(=O)CC2)cc1 | 10 | 0 | -5 | -1
CN1CCN(CC(O)COc2cccc3ccccc23)CC1 (centres undefined) | 9 | 0 | 10 | -1
COc1ccc(/C=C/C2=NN(c3ccccc3)C(c3ccc(OC)cc3OC)C2)c(OC)c1 (centres undefined) | -55 | 2.7* | 2 | 1
COc1ccc2ccccc2c1/C=C1\SC(=S)NC1=O | 1 | 0 | 8 | 0
C[S+](C)C(CS(=O)(=O)O)c1ccccc1 (centres undefined) | 8 | 0 | 1 | 1
COc1ccc(NC(=O)c2ccc(C)cc2Cl)cc1 | 48 | 0 | 73* | -5
Cc1ccc(-c2c(Nc3ccccc3C)c(=O)c2=O)cc1 | 0 | 0 | 49* | 3
Cc1csc(N/N=C\c2ccccn2)n1 | 16 | -2 | 79* | -7
CCc1nc2sc(C(=O)OC)c(N)c2c2c1CCCC2 | -15 | 0 | -4 | 1
Cc1nc2c(-c3ccc(Cl)cc3)c(C)nn2c(N)c1-c1ccccc1 | 20 | 1 | 34* | -1
CCOC(=O)CN(C)C1CCC(=O)N(Cc2ccc(F)c(F)c2)CC1 (centres undefined) | -4 | 0 | -12 | 1
Cc1c(Nc2ccc(/C=C3\C(=O)Nc4ccccc43)cc2)c(=O)n(-c2ccccc2)n1C | 5 | 0 | 54* | 1
COC(=O)[C@@H]1C[C@H](NC(=O)c2ccncc2)CN1Cc1ccc2ccccc2c1 | -9 | 0 | 14 | -2
Oc1cccc(/C=N/Nc2ncnc3nc[nH]c23)c1 | 5 | 0 | 22 | -3
CN(C)c1cccc(Nc2cc(C(=O)NCc3cccc(C(F)(F)F)c3)c3ccccc3n2)c1 | 6 | 0 | 11 | 0
O=C1CCCC2=C1C(c1ccc(Cl)cc1)NC(=S)N2 (centres undefined) | 6 | 0 | 17 | 2
Cc1cccc(NC(=O)c2sc3nc(C)cc(C(F)(F)F)c3c2N)n1 | 9 | 0 | 48* | 1
COCCNC(=O)c1cc(C(=O)OC)cc([N+](=O)[O-])c1 | 1 | 0 | 1 | -1
O=C(Nc1ccc2c(c1)CCC2)c1ccc2c(c1)OCO2 | 15 | 0 | 59* | -6
Cc1ccc(-c2csc(Nc3ccc(C(=O)O)cc3)n2)o1 | -3 | 0 | -77 | 0
CC1=C/C(=N\S(=O)(=O)c2ccc(C)cc2)C=CC1=O | 71* | 0 | 2 | 1
Cc1cc(/C=C/C(=O)O)c(C)n1-c1ccnn1C(C)C | -5 | 0 | 5 | 1
SMILES | MITF inh | FBW7 activator | TEAD-YAP block | GPR151 activ
CCN(CC)C(=O)c1ccc2nc(NC(=O)c3ccc(OC(C)=O)cc3)sc2c1 | 10 | 2.0* | 78* | -8
CCOCCOC(=O)c1[nH]c2c(c1C)C(=O)CC(c1cccs1)C2 (centres undefined) | 1 | 0 | 54* | 1
Cc1ccc(OCC(=O)NC2CCCCC2)cc1C | -4 | 0 | -18 | -1
CC1(C)CC(=O)C2=C(C1)Nc1ccccc1N(C(=S)Nc1ccccc1)C2c1ccc(Cl)cc1 (centres undefined) | 15 | 0 | 4 | -1
CCOc1ccc2nc(N3CCN(C(=O)C(C)C)CC3)sc2c1 | 13 | 0 | -11 | 1
OCC1CCCN1c1nc(NCc2ccccc2)c2ncn(-c3ccsc3)c2n1 (centres undefined) | -1 | 0 | 0 | 1
COc1cc(C2C3=C(COC3=O)Nc3ccc4ccccc4c32)ccc1O (centres undefined) | -28 | 0 | 56* | 3
N[C@H](Cc1cccc(Cl)c1)c1nc2ccc(-c3cn[nH]c3)cc2c(=O)[nH]1 | -9 | -1 | 69* | 0

Source: PubChem
